Compound activity (PubChem BioAssay)
HIF activator – HIF pathway transcriptional activators, primary screen, cell-based, U2OS HRE-luciferase, luminescence. AID 1910, 2009. 0.32% of 300,000 active. activation, % at 7.5 µM (by protocol). U2OS HRE-luciferase reporter; normalized: DMSO 0%, desferrioxamine 100%;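 active means mean activation of at least 10% of the iron chelator positive control signal, with at least half of replicates also reaching 10%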
Rce1 inhib – yeast Rce1p protease inhibitors, primary screen, biochemical, fluorescence, cell-free homogeneous | yeast membranes, quenched prenylated peptide cleavage fluorescence | calls only | 0.27% of 290,000 active;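 active means fall in fluorescence gain of 50% or more versus controls, with final raw signal at or below 3038400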;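 further: plate controls were neutral control wells for no effect and wells lacking membranes for full effect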
Target sequence (Q03530 whole entry, looked up): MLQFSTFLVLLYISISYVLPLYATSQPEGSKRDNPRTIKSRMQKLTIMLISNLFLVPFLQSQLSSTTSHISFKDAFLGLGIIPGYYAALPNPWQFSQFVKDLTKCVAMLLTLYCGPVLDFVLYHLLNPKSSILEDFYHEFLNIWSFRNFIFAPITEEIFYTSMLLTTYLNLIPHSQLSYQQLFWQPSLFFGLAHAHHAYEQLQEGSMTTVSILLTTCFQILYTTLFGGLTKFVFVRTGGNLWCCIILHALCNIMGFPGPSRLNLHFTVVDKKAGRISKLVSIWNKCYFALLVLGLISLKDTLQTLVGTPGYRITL
Statin myotox sup – suppressors of statin myotoxicity in C2C12 myotubes, primary screen, cell-based, single point, plate reader | C2C12 myotubes + simvastatin, ATP luminescence, 48 h; scaled: DMSO 0, geranylgeraniol control 100 | rescue of ATP level, % at 7.49 µM | 0.78% of 330,000 active | AID 602340, 2012;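 active means mean ATP rescue above about 67%, or every replicate alone reaching that limit, limit read from the data, passing the limit was not always enough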;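 further: myotubes were challenged with 10 µM simvastatin during compound exposure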
AI-2 QS modul – Vibrio harveyi AI-2 quorum sensing modulators, primary screen, JMH597 strain, luminescence/OD600 ratio; activity change, % at 7.5 µM; Vibrio harveyi JMH597 AI-2 luminescence/OD600 ratio, 9 h; hits give low values; strain lacks LuxN and CqsS sensors; 0 = neutral-control median; 0.4% of 300,000 active; in the data active means activity change below about -75%, passing the limit was not always enough;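 further: luminescence divided by OD600 gain over 9 h not by final OD600 alone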
PGC1a acetyl inh – inhibitors of PGC1a acetylation signal, primary screen, cell-based, U2OS, AlphaScreen, inhibitor mode. AlphaScreen anti-acetyl-lysine; with virally co-expressed GCN5 acetyltransferase. inhibition, % at 15.6 µM. 0.17% of 350,000 active;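 active means every replicate shows inhibition of at least 40%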;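 further: 0% = neutral control wells and 100% = positive control wells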
* hit, by the source's call; i = inactive; ? = inconclusive; . = not tested or not shown; + = active, no number. Compounds with a hit are over-represented: about 1.3% of the library has one in this group of screens.

SMILES	HIF activator	Rce1 inhib	Statin myotox sup	AI-2 QS modul	PGC1a acetyl inh
c1ccc(Nc2cc(Nc3ccccc3)[nH]n2)cc1	0	i	45	-88*	1
O=C(N/N=C\c1cc(Br)ccc1O)c1ccc(S(=O)(=O)N2CCCCC2)cc1	37*	i	.	1	.
COC(=O)c1cc(OC)c(OC)cc1NC(=O)Nc1cccc(C(C)=O)c1	0	.	114*	15	5
C[C@@H]1CN([C@H](C)CO)C(=O)Cc2cc(NS(C)(=O)=O)ccc2O[C@@H]1CN(C)Cc1ccc(-c2ccccc2)cc1	.	.	95*	.	-5
CNC(=O)C[C@@H]1CC[C@@H]2[C@H](COc3ccc(NC(=O)c4ccc(F)c(F)c4)cc3C(=O)N2C)O1	.	.	2	.	1
C/C=C/c1cnc2c(c1)C(=O)N([C@@H](C)CO)C[C@@H](C)[C@H](CN(C)S(=O)(=O)c1cccs1)O2	.	.	.	.	-3
Nc1ccc(C(=O)Nc2ccc3cc(S(=O)(=O)O)ccc3c2)cc1	.	.	93*	.	5
COc1ccc(C(=O)N2CCC(C(=O)NCc3ccccn3)CC2)cc1	0	i	114*	10	-1
N#Cc1ccccc1/C=N/Nc1nc(-c2ccccc2)c2cc(Br)ccc2n1	1	i	99*	18	-2
COc1cccc(-c2ccc([C@@H]3[C@@H](CO)N4CCCCN(C(=O)NC(C)C)C[C@@H]34)cc2)c1	.	.	.	.	-3
CC=Cc1ccc2n(c1=O)C[C@@H]1[C@@H](CO)[C@H](C(=O)NCCC)[C@H]2N1C(=O)C1CCC1 (mixture of isomers)	.	.	.	.	6
COCc1cn(CC[C@H]2CC[C@@H](NC(=O)Nc3ccccc3)[C@H](CO)O2)nn1	.	.	5	.	0
CC(C)NC(=O)Nc1ccc2c(c1)C(=O)N([C@H](C)CO)C[C@@H](C)[C@H](CN(C)C)O2	.	.	-21	.	3
CC(C)n1c(=S)[nH]c2cc(Cl)ccc21	0	i	5	3	69*
C[C@@H]1CN([C@H](C)CO)C(=O)c2cc(NC(=O)NC3CCCCC3)ccc2O[C@@H](C)CCCCO[C@@H]1CN(C)Cc1ccc(C(F)(F)F)cc1	.	.	.	.	12
COc1ccc(NC(=O)Nc2ccc3c(c2)[C@H]2C[C@H](CC(=O)N4CCCCC4)O[C@@H](CO)[C@H]2O3)cc1	.	.	0	.	-7
O=C(CCCCCCC(=O)Nc1ccccc1)NO	190*	i	-101	29	?
COc1ccc(NC(=O)NCc2ccccn2)cc1	0	i	110*	-2	-8
CN1c2ccccc2-c2nc3ccccc3n2C1c1cccs1 (configuration not stated)	0	+	.	35	.
O=C(Nc1ccc(C(F)(F)F)cc1)c1ccc2nc[nH]c2c1	2	.	-21	-3	3
O=C(NCc1nc2ccccc2[nH]1)c1c(F)c(F)c(F)c(F)c1F	74*	i	.	22	4
Cc1nn(C)cc1S(=O)(=O)NCc1ccc2c(c1)OCO2	263*	i	-1	21	2
COc1cc2c(cc1OC)C(c1ccccc1)N(C(=O)CCl)CC2 (configuration not stated)	-1	i	168*	16	8
Cc1noc(C)c1S(=O)(=O)Nc1ccc2c(c1)C(=O)N([C@H](C)CO)C[C@H](C)[C@@H](CN(C)S(=O)(=O)c1cccs1)OCCCC[C@H](C)O2	.	.	-78	.	4
COc1cccc(/C=C/C=O)c1	.	.	.	.	-12
SMILES	HIF activator	Rce1 inhib	Statin myotox sup	AI-2 QS modul	PGC1a acetyl inh
Cc1nc(NCc2ccco2)c2cn[nH]c2n1	.	.	95*	.	2
C[C@@H]1CCCCO[C@@H](CN(C)S(=O)(=O)c2cccs2)[C@H](C)CN([C@H](C)CO)C(=O)c2cc(NC(=O)Nc3cccc4ccccc34)ccc2O1	.	.	-15	.	-7
Cc1ccc(NC(=O)CSCC(=O)Nc2ccc(N3CCOCC3)cc2N2CCOCC2)cc1	.	.	-4	.	.
COC(=O)c1ccccc1NC(=O)NCc1cccnc1	0	+	6	17	7
COc1ccc(C)cc1N(CC(=O)Nc1ccc2c(c1)OCCO2)S(C)(=O)=O	0	i	.	6	.
CCC/C(O)=C1\C(=O)CC(C)(C)CC1=NCc1ccccc1	77*	i	9	20	10
C[C@H]1CN([C@@H](C)CO)C(=O)Cc2cc(NC(=O)Cc3cn(C)c4ccccc34)ccc2O[C@@H]1CN(C)Cc1ccc(Cl)c(Cl)c1	.	.	142*	.	-8
O=C(NCc1nc2ccccc2[nH]1)C1=C[C@@H](c2coc3ccccc3c2=O)C[C@@H](OCCCCO)O1	.	.	.	.	3
COc1cc2c(cc1OC)C(C)N(S(=O)(=O)c1ccc(Cl)nc1)CC2 (configuration not stated)	16*	i	-4	8	-7
CC(C(=O)Nc1ccc(C(=O)O)c(O)c1)N1C(=O)/C(=C\c2ccco2)SC1=S (configuration not stated)	-1	i	126*	14	8
Cc1ccc(C(C(=O)NCc2ccco2)N(C(=O)Cn2nnc3ccccc32)c2ccccc2)o1 (configuration not stated)	-1	i	12	7	-6
Cc1ccc(F)cc1NC(=O)CCc1c(C)[nH]c(=O)c(C#N)c1C	-1	i	-1	19	-1
COc1ccc(/C=N/NC(=S)Nc2cc(S(=O)(=O)N3CCOCC3)ccc2N2CCOCC2)cc1O	35*	i	.	13	.
O=C(/C=C/c1ccccc1Cl)NCCc1ccccc1	3	i	-49	-34	0
Cc1ccc(-c2noc(CNc3ccccc3)n2)cc1	1	i	8	?	-1
CC(=O)C(C)Oc1ccc2c3c(c(=O)oc2c1)CCCCC3 (configuration not stated)	3	i	-9	18	.
CC(=O)Oc1ccc(C(=O)Nc2ccc(S(=O)(=O)NCC3CCCO3)cc2)cc1 (configuration not stated)	0	+	22	19	.
C[C@@H]1CCCCO[C@@H](CN(C)S(=O)(=O)c2ccc(F)cc2)[C@H](C)CN([C@@H](C)CO)C(=O)c2cc(NC(=O)Nc3cccc4ccccc34)ccc2O1	.	.	84*	.	-19
CC(=O)c1ccc(NC(=O)c2ccc(CNc3c(N4CCCC4)c(=O)c3=O)cc2)cc1	0	i	.	29	7
CO[C@@H]1CN(C)C(=O)c2ccc(NC(C)=O)cc2OC[C@@H](C)N(Cc2cc(F)ccc2F)C[C@H]1C	.	.	7	.	-15
CCC(=O)N1CC2(C1)CN(C(=O)Nc1ccc(F)cc1)[C@H](CO)c1c2c2ccc(OC)cc2n1C	.	.	.	.	5
